Test results published in PubChem BioAssay (NCATS).
Inconclusive results are not listed. Activity calls are given as the source filed them. Unless noted, calls come from the whole dose curve; as a rule, active = well fitted curve in either direction with a large enough effect (not every such curve was filed as active); inconclusive = small, poorly fitted or top-dose-only effect, or another doubt; inactive = flat fitted curve, though single readings scatter.

Assays:
[1] = biological target: Lysosomal acid glucosylceramidase (Homo sapiens) (UniProt P04062); test: Glucocerebrosidase-p2 (AID 348; in the data active = potency below about 10 µM; note: potency is the fitted concentration of half-maximal effect); conditions: purified GBA, blue fluorogenic substrate, 40 min
Sequence of Lysosomal acid glucosylceramidase (Homo sapiens) (P04062 whole entry, looked up): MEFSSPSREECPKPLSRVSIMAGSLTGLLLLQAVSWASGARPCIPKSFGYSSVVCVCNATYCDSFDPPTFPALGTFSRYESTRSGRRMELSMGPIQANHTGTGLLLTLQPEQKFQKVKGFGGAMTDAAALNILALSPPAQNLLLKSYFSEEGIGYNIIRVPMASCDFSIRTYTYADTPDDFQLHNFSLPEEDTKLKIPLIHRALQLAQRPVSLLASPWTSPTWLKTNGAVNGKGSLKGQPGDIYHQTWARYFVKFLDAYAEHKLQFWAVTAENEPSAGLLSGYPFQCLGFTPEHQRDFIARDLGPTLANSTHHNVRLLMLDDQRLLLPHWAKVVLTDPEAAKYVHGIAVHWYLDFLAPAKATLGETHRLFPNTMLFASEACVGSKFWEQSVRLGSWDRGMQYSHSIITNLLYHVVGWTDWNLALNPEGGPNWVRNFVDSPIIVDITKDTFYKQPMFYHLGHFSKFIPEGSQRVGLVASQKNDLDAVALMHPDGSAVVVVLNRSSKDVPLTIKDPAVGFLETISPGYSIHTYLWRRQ
Outline: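 Normal human glucocerebrosidase (0.2 nM) with blue fluorogenic substrate (80 uM final) in citrate/phosphate pH 5.9 with 10mM sodium taurocholate, 0.01% tween-20; 40 min RT, NaOH/glycine stop; fluorescence Ex 365/Em 440; AC50 from a titration from 0.6 nM upwards.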

[2] = AP1 Signaling Pathway (AID 357); conditions: ME-180 AP-1-bla reporter, EGF-induced, beta-lactamase ratio, 5 h; at 7.69 µM (top of the series) unless noted;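 note: ME-180 reporter cells stimulated with EGF at its EC50 level; % is set by controls: 0 for no effect and ±100 for the full control effect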
Outline: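 Read-out was the 460nm/530nm emission ratio (excitation 405nm) after CCF4 loading for 2.5 hours at room temperature. Cells carried an AP-1-driven beta-lactamase reporter, were stimulated with EC50 EGF plus compound for 5 hours, and AC50 values came from titrations.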

[3] = biological target: Cytochrome P450 1A2 (Homo sapiens) (UniProt P05177); test: p450-cyp1a2 (AID 410; calls by dose curve; note: potency is the fitted concentration of half-maximal effect;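 for activity change, negative = inhibition: -100% = full effect of reference inhibitor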); conditions: recombinant CYP1A2, luciferin-ME demethylation, luminescence; series mostly up to 57 µM
Sequence of Cytochrome P450 1A2 (Homo sapiens) (P05177 whole entry, looked up): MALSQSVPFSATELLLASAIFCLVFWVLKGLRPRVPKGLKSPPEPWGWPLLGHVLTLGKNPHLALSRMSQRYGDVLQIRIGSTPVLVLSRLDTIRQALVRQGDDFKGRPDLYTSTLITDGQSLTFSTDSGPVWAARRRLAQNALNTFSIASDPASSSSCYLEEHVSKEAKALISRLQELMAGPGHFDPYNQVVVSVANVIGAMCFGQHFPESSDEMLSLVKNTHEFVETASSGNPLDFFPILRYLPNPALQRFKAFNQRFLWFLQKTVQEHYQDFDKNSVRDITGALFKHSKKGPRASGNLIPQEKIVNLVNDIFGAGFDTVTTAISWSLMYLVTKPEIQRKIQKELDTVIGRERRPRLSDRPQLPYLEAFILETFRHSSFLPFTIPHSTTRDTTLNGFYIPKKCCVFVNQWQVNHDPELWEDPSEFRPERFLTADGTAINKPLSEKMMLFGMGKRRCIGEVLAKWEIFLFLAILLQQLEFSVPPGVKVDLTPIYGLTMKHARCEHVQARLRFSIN
Outline: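 O-Demethylation of luciferin 6' methyl ether by human CYP1A2 is monitored as luciferase luminescence. Substrate sits at Km (100uM); enzyme is 20nM. Values are scaled to 57 uM furafylline as maximal inhibition.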

[4] = NFAT Signaling Pathway (AID 444); conditions: Jurkat NFAT-bla M1, carbachol, beta-lactamase ratio, 5 h; at 7.69 µM (top of the series) unless noted;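 note: carbachol stimulus at about its EC50 of 1 µM final; % is set by controls: 0 for no effect and ±100 for the full control effect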
Outline: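 Jurkat cells carrying an NFAT-driven β-lactamase reporter and co-transfected muscarinic M1 receptor were treated with compound plus carbachol (1 uM final, an EC50 level) for 5 h at 37 °C. CCF4 loading followed for 1 h at RT; 460/530 nm ratio gave %activity.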

[5] = Stat Signaling Pathway (AID 446); conditions: ME-180 (cervical carcinoma) SIE beta-lactamase reporter, IL-6 stimulated, 5 h; at 7.69 µM (top of the series) unless noted;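 note: ME-180 cervical cancer cells given 40 pM IL-6 alongside compound; SIE-controlled beta-lactamase reporter measured as 460/530 nm FRET emission ratio; % is set by controls: 0 for no effect and ±100 for the full control effect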
Outline: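 Compound effects on IL-6-induced STAT reporter activity were measured in ME-180 cells. After overnight culture, cells were co-treated with 40 pM IL-6 for 5 hrs before beta-lactamase substrate loading at room temperature.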

[6] = biological target: Glucocorticoid receptor (Homo sapiens) (UniProt P04150); test: GR-EFC Redistribution (AID 451; calls by dose curve; note: potency is the fitted concentration of half-maximal effect); conditions: CHO-K1 GR-EFC translocation, beta-gal luminescence, 2 h
Sequence of Glucocorticoid receptor (Homo sapiens) (P04150 whole entry, looked up, the tested form may be a part): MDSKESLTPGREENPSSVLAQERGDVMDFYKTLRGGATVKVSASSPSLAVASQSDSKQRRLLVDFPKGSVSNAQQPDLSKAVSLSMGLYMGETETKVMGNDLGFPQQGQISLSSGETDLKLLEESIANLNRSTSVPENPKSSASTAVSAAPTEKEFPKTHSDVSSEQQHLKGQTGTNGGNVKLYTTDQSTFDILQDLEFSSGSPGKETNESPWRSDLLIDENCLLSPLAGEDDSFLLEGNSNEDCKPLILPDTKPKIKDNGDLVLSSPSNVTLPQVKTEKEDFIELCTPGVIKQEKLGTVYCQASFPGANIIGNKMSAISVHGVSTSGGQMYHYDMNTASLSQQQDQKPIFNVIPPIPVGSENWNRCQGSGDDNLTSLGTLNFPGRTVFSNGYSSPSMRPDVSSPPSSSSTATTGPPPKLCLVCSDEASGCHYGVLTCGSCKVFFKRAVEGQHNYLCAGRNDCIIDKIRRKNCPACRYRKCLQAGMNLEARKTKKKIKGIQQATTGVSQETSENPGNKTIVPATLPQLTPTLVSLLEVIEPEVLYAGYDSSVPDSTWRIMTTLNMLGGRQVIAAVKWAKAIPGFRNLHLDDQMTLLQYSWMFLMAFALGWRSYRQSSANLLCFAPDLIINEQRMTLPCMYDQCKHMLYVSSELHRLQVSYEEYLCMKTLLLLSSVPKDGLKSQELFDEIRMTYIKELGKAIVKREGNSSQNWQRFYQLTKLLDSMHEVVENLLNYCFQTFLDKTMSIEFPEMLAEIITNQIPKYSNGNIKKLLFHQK
Outline: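 CHO-K1 cells stably expressing nuclear-localized β-gal enzyme acceptor and GR fused C-terminally to the enzyme donor fragment; ligand-driven nuclear translocation restores β-gal by complementation. Compounds titrated up to 46 uM final, 2 h at 37 °C; luminescence read.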

[7] = biological target: Mitogen-activated protein kinase 10 (Mus musculus) (UniProt Q61831); test: JNK3 AlphaScreen Assay (AID 530); conditions: JNK3 lysate, c-Jun phosphorylation; series mostly up to 57.1 µM;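 note: kinase came from lysate of stimulated human HepG2 cells; signal reports phosphorylation of biotinylated GST-cJun 1-79 at Ser73 with 10 µM ATP; % is set by controls: 0 for no effect and ±100 for the full control effect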
Outline: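 Phosphorylation of biotinylated GST-cJun(1-79) at Ser73 is measured by AlphaScreen proximity luminescence. Enzyme is JNK3 in HepG2 lysates activated with interleukin-1beta and tumor necrosis factor alpha; ATP is 10 uM final.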

[8] = biological target: 3',5'-cyclic-AMP phosphodiesterase 4B (Homo sapiens) (UniProt Q07343); test: qHTS Assay for Inhibitors of PDE-IV (AID 607; active = well fitted activation curve with a large enough effect in the main read-out, with a control signal flat, not every such curve was filed as active; note: % of control where 0% means no effect); conditions: HEK293 ACTOne CNG channel cells, membrane potential fluorescence; series mostly up to 22.9 µM
Sequence of 3',5'-cyclic-AMP phosphodiesterase 4B (Homo sapiens) (Q07343 whole entry, looked up): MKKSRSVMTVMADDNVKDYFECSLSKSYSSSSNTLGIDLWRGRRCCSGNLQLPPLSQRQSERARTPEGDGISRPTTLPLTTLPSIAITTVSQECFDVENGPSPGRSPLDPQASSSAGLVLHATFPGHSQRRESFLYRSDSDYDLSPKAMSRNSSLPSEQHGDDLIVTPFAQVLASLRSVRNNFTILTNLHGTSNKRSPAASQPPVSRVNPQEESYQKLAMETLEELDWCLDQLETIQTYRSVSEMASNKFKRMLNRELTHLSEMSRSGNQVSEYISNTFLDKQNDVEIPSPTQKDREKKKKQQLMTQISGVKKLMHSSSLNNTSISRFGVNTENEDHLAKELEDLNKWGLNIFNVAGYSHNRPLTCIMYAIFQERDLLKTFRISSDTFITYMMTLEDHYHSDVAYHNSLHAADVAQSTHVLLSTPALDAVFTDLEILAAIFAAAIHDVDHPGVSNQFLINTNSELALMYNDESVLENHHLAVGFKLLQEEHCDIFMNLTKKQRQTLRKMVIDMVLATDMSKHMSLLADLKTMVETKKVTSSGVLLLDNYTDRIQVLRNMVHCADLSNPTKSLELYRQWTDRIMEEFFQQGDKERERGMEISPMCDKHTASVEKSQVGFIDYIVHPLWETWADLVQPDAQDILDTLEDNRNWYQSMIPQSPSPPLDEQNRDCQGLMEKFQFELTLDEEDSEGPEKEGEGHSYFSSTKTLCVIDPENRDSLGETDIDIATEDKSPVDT
Outline: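 ACTOne HEK293 cells carry a modified cAMP-gated CNG channel and express endogenous PDE4; plated 1000 cells/well, compounds up to 22.9 uM final. Membrane-potential dye fluorescence (ex 535/em 590) was read; parental cells received 10 uM forskolin + 100 uM RO 20-1724.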

[9] = qHTS Assay for Lipid Storage Modulators (AID 1519; calls by dose curve); conditions: Drosophila S3 cells, BODIPY lipid droplet/cell ratio, laser cytometry, cells loaded with oleic acid; for activity change, negative = inhibition: at 57.5 µM (top of the series)
Outline: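 Cells seeded at 5,000 per well were treated with compounds over a concentration series and loaded with oleic acid (400 uM, as added). Lipid droplet fluorescence (488 nm excitation, 500-530 nm channel) was read by laser-scanning cytometry and normalized to 20 uM Triacsin C.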

[10] = Primary qHTS for small molecule stabilizers of the endoplasmic reticulum resident proteome: Secreted ER Calcium Modulated Protein (SERCaMP) assay (AID 1508630; active = well fitted curve in the direction sought with a large enough effect; an effect the other way counts as inactive or inconclusive; note: % is set by controls: 0 for no effect and ±100 for the full control effect); conditions: SH-SY5Y GLuc-SERCaMP (Gaussia luciferase released on ER calcium loss) secretion, thapsigargin, luminescence; series mostly up to 38.4 µM
Outline: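 The SH-SY5Y reporter protocol was run at 3 concentrations up to 38.3 uM (primary) or 11 concentrations (follow-up): 16 h compound, 100 nM thapsigargin for 4 h, then extracellular luciferase luminescence.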

[11] = biological target: Cytochrome P450 2C19 (Homo sapiens) (UniProt P33261); test: qHTS Assay for Inhibitors and Substrates of Cytochrome P450 2C19 (AID 899; active = well fitted curve in the direction sought with a large enough effect; an effect the other way counts as inactive or inconclusive; note: nearly all actives have a fitted effect of over 60% in size; note: potency is the fitted concentration of half-maximal effect); conditions: recombinant CYP2C19, luciferin-H EGE luminescence; series mostly up to 57.1 µM
Sequence of Cytochrome P450 2C19 (Homo sapiens) (P33261 whole entry, looked up): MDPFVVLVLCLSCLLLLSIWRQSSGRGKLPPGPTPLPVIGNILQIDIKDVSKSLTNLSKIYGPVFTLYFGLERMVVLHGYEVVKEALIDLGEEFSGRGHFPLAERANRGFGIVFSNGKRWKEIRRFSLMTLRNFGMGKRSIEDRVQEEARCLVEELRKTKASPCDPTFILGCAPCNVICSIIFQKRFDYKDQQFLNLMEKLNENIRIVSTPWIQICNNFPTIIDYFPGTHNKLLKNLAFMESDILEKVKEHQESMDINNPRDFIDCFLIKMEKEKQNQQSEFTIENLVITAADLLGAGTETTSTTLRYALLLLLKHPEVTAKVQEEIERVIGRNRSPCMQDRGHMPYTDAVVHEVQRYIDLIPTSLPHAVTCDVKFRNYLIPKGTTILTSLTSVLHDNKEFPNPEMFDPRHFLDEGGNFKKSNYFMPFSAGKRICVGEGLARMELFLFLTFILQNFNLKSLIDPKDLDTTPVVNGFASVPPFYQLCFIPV
Outline: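 Human CYP2C19 (5nM) with Luciferin-H EGE at 10uM (its KM) in 50mM KPO4 was preincubated with compound for 10 min at 37C. NADPH regeneration started a 60 min 37C reaction. Luciferin was read by luminescence, normalized to 57uM ketoconazole.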

[12] = biological target: Cytochrome P450 3A4 (Homo sapiens) (UniProt P08684); test: qHTS Assay for Inhibitors and Substrates of Cytochrome P450 3A4 (AID 884; active = well fitted curve in the direction sought with a large enough effect; an effect the other way counts as inactive or inconclusive; note: % is set by controls: 0 for no effect and ±100 for the full control effect; nearly all actives have a fitted effect of over 50% in size); conditions: recombinant CYP3A4, Luciferin-PPXE luminescence; series mostly up to 57.1 µM
Sequence of Cytochrome P450 3A4 (Homo sapiens) (P08684 whole entry, looked up): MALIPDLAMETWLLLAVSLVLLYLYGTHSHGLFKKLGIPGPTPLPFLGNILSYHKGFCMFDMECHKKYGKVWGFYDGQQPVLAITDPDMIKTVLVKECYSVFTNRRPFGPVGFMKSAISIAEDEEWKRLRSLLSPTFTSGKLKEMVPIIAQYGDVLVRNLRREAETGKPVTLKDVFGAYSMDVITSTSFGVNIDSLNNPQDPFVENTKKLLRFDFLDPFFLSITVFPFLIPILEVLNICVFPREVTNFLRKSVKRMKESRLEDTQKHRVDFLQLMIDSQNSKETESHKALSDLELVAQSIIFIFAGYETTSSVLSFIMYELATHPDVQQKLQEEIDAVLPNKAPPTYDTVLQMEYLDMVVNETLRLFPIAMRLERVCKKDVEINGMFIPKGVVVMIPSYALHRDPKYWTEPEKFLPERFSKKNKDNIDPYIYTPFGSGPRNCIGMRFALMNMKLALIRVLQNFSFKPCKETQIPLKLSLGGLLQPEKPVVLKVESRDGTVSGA
Outline: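 Luminescent readout of luciferin produced by CYP3A4 (20 nM) dealkylation of Luciferin-PPXE, 25 uM (its KM). NADPH-driven reaction ran 60 min at RT after 10 min compound preincubation; data scaled to 57 uM ketoconazole as 100% inhibition.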

[13] = biological target: Cytochrome P450 3A4 (Homo sapiens) (UniProt P08684); test: qHTS Assay for Activators of Cytochrome P450 3A4 (AID 885; active = well fitted curve in the direction sought with a large enough effect; an effect the other way counts as inactive or inconclusive; note: nearly all actives have a fitted effect of over 65% in size; note: potency is the fitted concentration of half-maximal effect); conditions: recombinant CYP3A4, Luciferin-PPXE luminescence, 60 min; series mostly up to 57.1 µM
Outline: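 CYP3A4 activity: Luciferin-PPXE O-dealkylation, 25uM substrate, 200mM KPO4, RT throughout. Read-out is luciferase luminescence; higher values reflect activation.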

[14] = biological target: Cytochrome P450 2D6 (Homo sapiens) (UniProt P10635); test: qHTS Assay for Inhibitors and Substrates of Cytochrome P450 2D6 (AID 891; active = well fitted curve in the direction sought with a large enough effect; an effect the other way counts as inactive or inconclusive; note: potency is the fitted concentration of half-maximal effect; nearly all actives have a fitted effect of over 60% in size); conditions: recombinant CYP2D6, luciferin-ME EGE luminescence; series mostly up to 57.1 µM
Sequence of Cytochrome P450 2D6 (Homo sapiens) (P10635 whole entry, looked up): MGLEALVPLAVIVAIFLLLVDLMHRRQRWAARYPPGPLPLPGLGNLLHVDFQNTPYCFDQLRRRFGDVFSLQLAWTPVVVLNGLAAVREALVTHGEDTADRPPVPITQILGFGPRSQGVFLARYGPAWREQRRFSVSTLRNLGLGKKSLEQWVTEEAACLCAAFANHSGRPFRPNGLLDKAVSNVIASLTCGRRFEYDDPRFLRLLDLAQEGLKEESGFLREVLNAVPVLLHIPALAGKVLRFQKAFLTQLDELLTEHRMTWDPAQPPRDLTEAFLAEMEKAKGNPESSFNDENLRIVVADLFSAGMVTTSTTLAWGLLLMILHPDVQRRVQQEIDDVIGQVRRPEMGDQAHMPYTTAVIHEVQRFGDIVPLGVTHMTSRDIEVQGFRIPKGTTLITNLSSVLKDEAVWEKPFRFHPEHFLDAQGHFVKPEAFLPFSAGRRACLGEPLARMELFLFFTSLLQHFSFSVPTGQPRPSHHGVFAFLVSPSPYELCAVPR
Outline: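 Luminescent read-out of luciferin formed by 5 nM human CYP2D6 demethylating 30 uM Luciferin-ME EGE (Km level) over 60 min at room temperature after NADPH regeneration addition. Data normalized to full inhibition by 1.43 uM quinidine.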

[15] = measured here: cell count channel max response
[16] = measured here: lipid channel max response

| Structure (SMILES) | Potency [1] | activity change, negative = inhibition [2] | Potency [3] | activity change, negative = inhibition [4] | activity, negative = inhibition [5] | Potency [6] | outcome [7] | Potency [8] | activity change, negative = inhibition [9] | max response [9, 15] [%] | max response [9, 16] [%] | Potency [10] | Potency [11] | Potency [12] | Potency [13] | Potency [14] |
| --- | --- | --- | --- | --- | --- | --- | --- | --- | --- | --- | --- | --- | --- | --- | --- | --- |
| Cn1cccc1C(=O)N1CCC2(CC1)CN(C(=O)Nc1ccccc1)C2 | > 11.4 µM (inactive) | -4.26% (inactive) | inactive | 8.61% (inactive) | -5.03% (inactive) | > 46 µM (inactive) | inactive | inactive | 5.97% (inactive) | 8.17 | 14.5 | inactive |  |  |  |  |
| CC(C)NC(=O)N1CC[C@@]2(CCCN(C(=O)Oc3ccccc3)C2)C1 |  |  |  |  |  |  |  |  |  |  |  |  | inactive |  |  |  |
| O=C(c1cc(C(F)(F)F)cc(C(F)(F)F)c1)N1CCC[C@@]2(CCN(Cc3ccncc3)C2)C1 |  |  |  |  |  |  |  |  |  |  |  |  | 0.199 µM (active) |  |  |  |
| COC(=O)N1CCC2(CC1)CN(C(c1ccccc1)c1ccccc1)C2 | > 11.4 µM (inactive) | 3.69% (inactive) | inactive | -16.9% (inactive) | 5.28% (inactive) | > 46 µM (inactive) | inactive | inactive | -2.77% (inactive) | 5.36 | 5.91 | inactive |  | inactive | 0.794 µM (active) | 0.794 µM (active) |
| O=C(c1cccc(F)c1)N1CCC2(CC1)CCN(c1cccc(-c3ccccc3)c1)CC2 | > 11.4 µM (inactive) | -4.91% (inactive) | 20 µM (active) | 4.3% (inactive) | -10.4% (inactive) | > 46 µM (inactive) | inactive | inactive | -5.71% (inactive) | -11.6 | -13.5 | inactive |  | inactive | 5.01 µM (active) |  |
| Cn1cccc1C(=O)N1CCC2(CC1)CCN(c1ccc(-c3ccccc3)cc1)CC2 | > 11.4 µM (inactive) | -19.9% (inactive) | 20 µM (active) | 11.4% (inactive) | -10.4% (inactive) | > 46 µM (inactive) | inactive | inactive | -6.03% (inactive) | -2.01 | -7.47 | inactive |  | inactive | 15.8 µM (active) |  |
| COCC(=O)N1CCC[C@@]2(CCN(Cc3ccc(C#N)cc3)C2)C1 | > 11.4 µM (inactive) | -13.6% (inactive) | inactive | 4.93% (inactive) | 5.14% (inactive) | > 46 µM (inactive) | inactive | inactive | 5.07% (inactive) | 7.03 | 15.9 | inactive |  |  | inactive |  |
| COC(=O)N1CCC2(CCN(Cc3nccs3)CC2)CC1 | > 11.4 µM (inactive) | -10.7% (inactive) | inactive | -25.8% (inactive) | 0.339% (inactive) | > 46 µM (inactive) | inactive | inactive | 2.86% (inactive) | 6.91 | 13.2 | inactive |  | inactive |  |  |
